# Source: PubChem BioAssay (Tox21)
# Inconclusive results are not listed. A number with no mark means an inactive call. Calls follow the shape of the dose curve; as a rule, active = well fitted activation curve with a large enough effect in the repeat runs; inconclusive = weak or mixed curves; inactive = flat fitted curve, though single readings scatter.
# Experiment: A CellTox Green Cytotoxicity Assay to monitor cytotoxicity in HEK293 cells - 24 hour (AID 1224875); also: nearly all actives have a fitted effect of over 45% in size
# Settings: CellTox Green fluorescence; series mostly up to 76.8 µM; activity change: at the top concentration
# Summary of the method: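 Tox21 screen in HEK293: membrane-impermeant cyanine dye fluoresces on binding dead-cell DNA; compound pinned 5 h post-seeding, plates held at 37 C, signal read repeatedly through 40 h.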
# % is scaled to controls: 0 for no effect and ±100 for the full control effect.
row,Structure (SMILES),activity change
1,C#CCOC(C(=O)OCCN(C)C)(c1ccccc1)c1ccccc1,"3.88% [at 35.3 µM, stronger effect = higher value]"
2,Brc1ccccc1,17%
3,C[C@]12CC[C@H]3[C@@H](CCC4=CC(=O)CC[C@@H]43)[C@@H]1CC[C@@H]2OC(=O)CCC1CCCCC1,"0.963% [at 35.3 µM, stronger effect = higher value]"
4,Cn1sc(Cl)cc1=O,-0.128%
5,CC(C)O.CC(C)O.OCCN(CCO)CCO.OCCN(CCO)CCO.[Ti],-7.61%
6,c1ccoc1,-3.9%
7,O=C1c2ccccc2C(=O)C1C(=O)C(c1ccccc1)c1ccccc1,"-12.9% [at 35.3 µM, stronger effect = higher value]"
8,NCC(CC(=O)O)c1ccc(Cl)cc1 (stereo not given),"-19.1% [at 0.29 µM, stronger effect = higher value]"
9,CCOS(C)(=O)=O,15.8%
10,O=C(NCc1cccnc1)Nc1ccc([N+](=O)[O-])cc1,17.7%
11,Cc1ccccc1CCl,-6.41%
12,ClCCCCBr,1.38%
13,COP(=S)(OC)Oc1cc(Cl)c(I)cc1Cl,-9.63%
14,Nc1ccc([N+](=O)[O-])cc1[N+](=O)[O-],-6.34%
15,CN1C(=O)NC(=O)C(C)(C2=CCCCC2)C1=O (stereo not given),"1.5% [at 35.3 µM, stronger effect = higher value]"
16,O=C(CBr)Nc1ccc(Cl)cc1C(=O)c1ccccc1F,"-0.366% [at 35.3 µM, stronger effect = higher value]"
17,C=CC(=O)OCC(C)O (stereo not given),-4.65%
18,CC1C(=O)C[C@]2(C(C)C)C[C@H]12 (stereo not given in full),-0.324%

row,Structure (SMILES),activity change
1,C=CCC1([C@H](C)CCC)C(=O)NC(=O)NC1=O,-3.57%
2,COc1cc(Cl)c(OC)cc1Cl,-0.495%
3,CCCCCCCCCCOC(=O)c1ccccc1C(=O)OCCCCCCCCCC,-8.77%
4,CCCN(CCC)c1c([N+](=O)[O-])cc(S(C)(=O)=O)cc1[N+](=O)[O-],-8.1%
5,CCc1ccc(C(=O)NN(C(=O)c2cc(C)cc(C)c2)C(C)(C)C)cc1,-16.5%
6,Clc1cc(Cl)c(Cl)c(Cl)c1,1.41%
7,CC(C)(OO)c1ccccc1,16.2%
8,Nc1ccc(N=Nc2ccc(-c3ccc(N=Nc4c(S(=O)(=O)O)cc5cc(S(=O)(=O)O)c(N=Nc6ccccc6)c(O)c5c4N)cc3)cc2)c(N)c1,"9.39% [at 35.3 µM, stronger effect = higher value]"
9,N#Cc1ccc(Cl)cc1,-4.9%
10,CC(=O)C(C)(C)C,1.87%
11,C[N+](C)(C)CCCl,-0.284%
12,CN1C[C@H](CNC(=O)OCc2ccccc2)C[C@@H]2c3cccc4c3c(cn4C)C[C@H]21,"0.66% [at 35.3 µM, stronger effect = higher value]"
13,CCOP(=S)(OCC)SCSCC,3.68%
14,O=C(O)COc1ccc(Cl)cc1,8.81%
15,ClCc1cccc(Cl)c1,"0.115% [at 35.3 µM, stronger effect = higher value]"
16,COCC(C)N(C(=O)CCl)c1c(C)csc1C (stereo not given),1.11%
17,COC1=CC(=O)O[C@@H](CCc2ccccc2)C1,-5.1%
